Compounds without any hit were thinned out: in the full panel of roughly 83,000, 20% have a hit.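 Percent growth is the endpoint: 0 to 100 indicates growth inhibition (40 means 60% inhibition), 0 means no net growth, and negative values indicate cell death.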 Active and inactive are the calls of the source. The calls were made as follows: active = growth percent below 10; inactive = the rest.
How the values were obtained:
Experiment in all cases: NCI-60 one-dose screen, 48 h (100 = growth as untreated, 0 = no growth, -100 = all killed)
Conditions in all cases: 10 µM unless noted
NCI-H23 lung = system: NCI-H23 lung
NCI-H226 lung = system: NCI-H226 lung
NCI-H322M lung = system: NCI-H322M lung
HOP-62 NSCLC = system: HOP-62 NSCLC
NCI-H460 lung = system: NCI-H460 lung
HOP-92 NSCLC = system: HOP-92 NSCLC
NCI-H522 lung = system: NCI-H522 lung
A549/ATCC NSCLC = system: A549/ATCC NSCLC
786-0 renal = system: 786-0 renal
COLO 205 colon = system: COLO 205 colon
DU-145 prostate = system: DU-145 prostate
K-562 leukemia = system: K-562 leukemia
MALME-3M melanoma = system: MALME-3M melanoma
MDA-MB-231 breast = system: MDA-MB-231 breast
RXF 393 renal = system: RXF 393 renal
SF-268 CNS = system: SF-268 CNS
SF-295 CNS = system: SF-295 CNS
SF-539 CNS = system: SF-539 CNS
UACC-257 melanoma = system: UACC-257 melanoma
M14 melanoma = system: M14 melanoma

Measured: growth

O=C(NCCN1CCOCC1)c1cncnc1Nc1ccc2c(ccn2Cc2ccccn2)c1
inactive: NCI-H23 lung 102% | NCI-H226 lung 95.2% | NCI-H322M lung 105% | HOP-62 NSCLC 102% | NCI-H460 lung 103% | HOP-92 NSCLC 93.8% | NCI-H522 lung 83.7% | A549/ATCC NSCLC 101% | 786-0 renal 98.5% | COLO 205 colon 95.6% | DU-145 prostate 110% | K-562 leukemia 116% | MALME-3M melanoma 102% | MDA-MB-231 breast 106% | RXF 393 renal 134% | SF-268 CNS 97.3% | SF-295 CNS 102% | SF-539 CNS 100% | UACC-257 melanoma 102% | M14 melanoma 108%

O=C(O)c1cc2ccccc2s1
inactive: NCI-H23 lung 101% | NCI-H226 lung 98.2% | NCI-H322M lung 110% | HOP-62 NSCLC 96.9% | NCI-H460 lung 104% | HOP-92 NSCLC 90% | NCI-H522 lung 107% | A549/ATCC NSCLC 104% | 786-0 renal 106% | COLO 205 colon 113% | DU-145 prostate 124% | K-562 leukemia 107% | MALME-3M melanoma 130% | MDA-MB-231 breast 104% | RXF 393 renal 110% | SF-268 CNS 107% | SF-295 CNS 97.8% | SF-539 CNS 101% | UACC-257 melanoma 105% | M14 melanoma 110%

NCCCCCNc1noc(Cc2c[nH]c3cc(Br)ccc23)n1
active: NCI-H522 lung -38.3% | COLO 205 colon -0.719% | DU-145 prostate 2.36% | RXF 393 renal -11.5% | SF-295 CNS 7.26% | SF-539 CNS -23% | M14 melanoma -26.3%
inactive: NCI-H23 lung 30.9% | NCI-H226 lung 61% | NCI-H322M lung 33.4% | HOP-62 NSCLC 21.6% | NCI-H460 lung 12.8% | HOP-92 NSCLC 19.7% | A549/ATCC NSCLC 24.6% | 786-0 renal 43.2% | K-562 leukemia 14.3% | MALME-3M melanoma 13.5% | MDA-MB-231 breast 51.2% | SF-268 CNS 54.1% | UACC-257 melanoma 54.8%

COCCn1cc(-c2nc(-c3cc4cccnc4n3C)cs2)c2cc(OC)ccc21
inactive: NCI-H23 lung 32.6% | NCI-H226 lung 46.6% | NCI-H322M lung 26% | HOP-62 NSCLC 47.2% | NCI-H460 lung 19.2% | HOP-92 NSCLC 31.4% | NCI-H522 lung 41.9% | A549/ATCC NSCLC 40.6% | 786-0 renal 66.8% | COLO 205 colon 50.4% | DU-145 prostate 76.7% | MALME-3M melanoma 108% | MDA-MB-231 breast 27.5% | RXF 393 renal 78.3% | SF-268 CNS 71.3% | SF-295 CNS 66.1% | SF-539 CNS 66.9% | UACC-257 melanoma 74.3% | M14 melanoma 63.7%
active: K-562 leukemia 9.5%

C#CC#CC#CC#CC#CC#CC#CC#CC[C@@H]1OC[C@H](COC(=O)O[C@@H](C(=O)O[C@H]2C[C@@]3(O)[C@@H](OC(=O)c4ccccc4)[C@@H]4[C@]5(OC(C)=O)CO[C@@H]5C[C@H](O)[C@@]4(C)C(=O)[C@H](OC(C)=O)C(=C2C)C3(C)C)[C@@H](NC(=O)c2ccccc2)c2ccccc2)O1
inactive: NCI-H23 lung 34.5% | NCI-H226 lung 57.6% | NCI-H322M lung 35.9% | HOP-62 NSCLC 55% | NCI-H460 lung 10.6% | HOP-92 NSCLC 63.7% | NCI-H522 lung 48.6% | A549/ATCC NSCLC 36.7% | 786-0 renal 72.9% | COLO 205 colon 18.7% | DU-145 prostate 24.4% | K-562 leukemia 15.8% | MALME-3M melanoma 43.7% | MDA-MB-231 breast 45.3% | RXF 393 renal 22.7% | SF-268 CNS 51.7% | SF-295 CNS 25.3% | SF-539 CNS 30.2% | UACC-257 melanoma 55.7% | M14 melanoma 18.6%

O=C(c1ccc(F)cc1)C1CCN(CCn2c(=O)[nH]c3ccccc3c2=O)CC1
inactive: NCI-H23 lung 99.6% | NCI-H226 lung 97.8% | NCI-H322M lung 105% | HOP-62 NSCLC 108% | NCI-H460 lung 122% | HOP-92 NSCLC 87.8% | NCI-H522 lung 82.9% | A549/ATCC NSCLC 107% | 786-0 renal 97% | COLO 205 colon 103% | DU-145 prostate 108% | K-562 leukemia 100% | MALME-3M melanoma 89.3% | MDA-MB-231 breast 110% | RXF 393 renal 115% | SF-268 CNS 103% | SF-295 CNS 97.6% | SF-539 CNS 103% | UACC-257 melanoma 110% | M14 melanoma 104%

CC1=NN(c2cccc(Cl)c2)C(=O)/C1=C\C=C\c1ccccc1
active: NCI-H226 lung 3.87% | COLO 205 colon 4.77% | RXF 393 renal -87.7%
inactive: NCI-H23 lung 26.3% | NCI-H322M lung 112% | HOP-62 NSCLC 22.3% | NCI-H460 lung 101% | HOP-92 NSCLC 101% | NCI-H522 lung 34.4% | A549/ATCC NSCLC 94.5% | 786-0 renal 35.5% | DU-145 prostate 112% | K-562 leukemia 76.9% | MALME-3M melanoma 116% | MDA-MB-231 breast 13.7% | SF-268 CNS 75.5% | SF-295 CNS 101% | SF-539 CNS 21.6% | UACC-257 melanoma 63.3% | M14 melanoma 14.4%

CC(=O)OCCOc1cc(Cl)c(Cl)cc1Cl
inactive: NCI-H23 lung 97.4% | NCI-H226 lung 101% | NCI-H322M lung 112% | HOP-62 NSCLC 103% | NCI-H460 lung 109% | HOP-92 NSCLC 82.3% | NCI-H522 lung 86.6% | A549/ATCC NSCLC 90.8% | 786-0 renal 100% | COLO 205 colon 121% | DU-145 prostate 105% | K-562 leukemia 102% | MALME-3M melanoma 114% | MDA-MB-231 breast 94.3% | RXF 393 renal 102% | SF-268 CNS 99.4% | SF-295 CNS 95% | SF-539 CNS 107% | UACC-257 melanoma 102% | M14 melanoma 103%
